Results: PubChem BioAssay (Tox21)
Records with an inconclusive call do not appear. Activity calls are given as the source filed them. Unless noted, calls come from the whole dose curve.

Assays:
[1] = qHTS assay to identify small molecule agonists of the estrogen receptor beta (ER-beta) signaling pathway - cell viability counter screen (AID 1259380; active = well fitted curve in the direction sought with a large enough effect in the repeat runs; an effect the other way counts as inactive or inconclusive; note: nearly all actives have a fitted effect of over 30% in size; note: potency is the fitted concentration of half-maximal effect)
Method in brief: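 Viability of ER-beta-UAS-bla HEK293T cells was determined by CellTiter-Glo luminescence following 16 hr treatment with test compounds at 37C.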

[2] = target: Androgen receptor (Homo sapiens) (UniProt P10275); assay: qHTS assay to identify small molecule agonists of the androgen receptor (AR) signaling pathway in the presence of an antagonist (AID 1259381); note: nearly all actives have a fitted effect of over 15% in size
Method in brief: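 Here, 15-concentration compound series were pin-transferred onto MDA-kb2 MMTV-luciferase cells already dosed with nilutamide (3.0uM final). After 16hr at 37C, ONE-Glo was added and luminescence read 30min later at room temperature.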

[3] = qHTS assay to identify small molecule antagonists of the estrogen receptor beta (ER-beta) signaling pathway - cell viability counter screen (AID 1259382; active = well fitted curve in the direction sought with a large enough effect in the repeat runs; an effect the other way counts as inactive or inconclusive; note: nearly all actives have a fitted effect of over 55% in size; note: potency is the fitted concentration of half-maximal effect;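 for activity change, negative = cytotoxicity: HEK293T cells carrying ER-beta-UAS-bla reporter stimulated with estradiol; series mostly up to about 92 µM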)
Method in brief: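 Tox21 10K library tested in qHTS format on ER-beta-bla HEK293T cells stimulated with 1nM E2; 16 hr treatment at 37C. Same-well CellTiter-Glo luminescence served as the cell viability measure.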

[4] = target: Thyrotropin receptor (Homo sapiens) (UniProt P16473); assay: qHTS assay to identify small molecule antagonists of the thyroid stimulating hormone receptor (TSHR) signaling pathway (AID 1259385); note: nearly all actives have a fitted effect of over 20% in size; note: potency is the fitted concentration of half-maximal effect
Method in brief: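 TSHR-HEK293 cells (800/well) plated 18 h, then compounds with Ro20-1724 and TSH at 1.5 ng/mL final, 30 min at room temperature. cAMP quantified by HTRF (cAMP-d2/anti-cAMP-cryptate, 1 h); 15 concentrations in triplicate.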

[5] = qHTS assay to identify small molecule agonists of the estrogen receptor alpha (ER-alpha) signaling pathway in the presence of an antagonist - cell viability counter screen (AID 1259386; active = well fitted curve in the direction sought with a large enough effect in the repeat runs; an effect the other way counts as inactive or inconclusive;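 note: cells exposed to compounds for 22 h at 37 °C before the viability read; nearly all actives have a fitted effect of over 30% in size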; note: potency is the fitted concentration of half-maximal effect; for activity change, negative = cytotoxicity: series mostly up to about 92 µM)
Method in brief: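 Fluorescent CellTiter-Fluor viability signal from VM7Luc4E2 cells, with the reagent added during the final hour of a 22hr compound exposure at 37C in the presence of 10.0nM ICI-182,780.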

[6] = qHTS assay to identify small molecule antagonists of the progesterone receptor (PR) signaling pathway - cell viability counter screen (AID 1346798; active = well fitted curve in the direction sought with a large enough effect in the repeat runs; an effect the other way counts as inactive or inconclusive; note: nearly all actives have a fitted effect of over 50% in size; note: potency is the fitted concentration of half-maximal effect; for activity change, negative = cytotoxicity: series mostly up to about 92 µM)
Method in brief: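 Following a 4 hr attachment, PR-UAS-bla HEK293T cells in charcoal-stripped FBS medium were exposed to compounds with R5020 for 16 hr; CellTiter-Glo was added and luminescence read after 30 min at room temperature.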

[7] = target: Estrogen receptor (Homo sapiens) (UniProt P03372); assay: qHTS assay to identify small molecule agonists of the estrogen receptor alpha (ER-alpha) signaling pathway in the presence of an antagonist (AID 1259383); note: top concentration of the series differs between compounds; nearly all actives have a fitted effect of over 15% in size
Method in brief: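 In VM7Luc4E2 cells, 4,000 per well, compounds at 15 concentrations were co-incubated 22hr at 37C with 10.0nM final ICI-182,780. Luminescence from the stably transfected 4×ERE-luciferase reporter was recorded 30min after ONE-Glo addition.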

[8] = qHTS assay to identify small molecule agonists or antagonists of the thyroid stimulating hormone receptor (TSHR) signaling pathway - wild type cell line counter screen (AID 1259384)
Method in brief: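 Wild-type Hek293 cells, 800/well, 18 h at 37C, then compound with Ro20-1724 for 30 min RT. cAMP by HTRF (cAMP-d2/anti-cAMP cryptate), 1 h RT, fluorescence read. 15 concentrations, triplicates.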

[9] = target: Progesterone receptor (Homo sapiens) (UniProt P06401); assay: qHTS assay to identify small molecule agonists of the progesterone receptor (PR) signaling pathway (AID 1346784); note: nearly all actives have a fitted effect of over 30% in size
Method in brief: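 Compounds were tested for PR agonism in HEK 293T cells bearing a beta-lactamase gene under UAS control. Treatment lasted 16 hr at 37C; signal came from fluorescence of a FRET substrate.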

[10] = target: Progesterone receptor (Homo sapiens) (UniProt P06401); assay: qHTS assay to identify small molecule antagonists of the progesterone receptor (PR) signaling pathway (AID 1346795; active = well fitted inhibition curve with a large enough effect in the signal ratio in the repeat runs, not every such curve was filed as active; the % refers to the signal ratio; note: potency is the fitted concentration of half-maximal effect)
Method in brief: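 In HEK293T cells bearing the PR-UAS-bla reporter, compound effects on promegestone-driven (1 nM) beta-lactamase expression are assessed after 16 hr using a fluorescent FRET substrate incubated 2 hr at room temperature.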
% is set by controls: 0 for no effect and ±100 for the full control effect.

Sequence of Progesterone receptor (Homo sapiens) (P06401 whole entry, looked up): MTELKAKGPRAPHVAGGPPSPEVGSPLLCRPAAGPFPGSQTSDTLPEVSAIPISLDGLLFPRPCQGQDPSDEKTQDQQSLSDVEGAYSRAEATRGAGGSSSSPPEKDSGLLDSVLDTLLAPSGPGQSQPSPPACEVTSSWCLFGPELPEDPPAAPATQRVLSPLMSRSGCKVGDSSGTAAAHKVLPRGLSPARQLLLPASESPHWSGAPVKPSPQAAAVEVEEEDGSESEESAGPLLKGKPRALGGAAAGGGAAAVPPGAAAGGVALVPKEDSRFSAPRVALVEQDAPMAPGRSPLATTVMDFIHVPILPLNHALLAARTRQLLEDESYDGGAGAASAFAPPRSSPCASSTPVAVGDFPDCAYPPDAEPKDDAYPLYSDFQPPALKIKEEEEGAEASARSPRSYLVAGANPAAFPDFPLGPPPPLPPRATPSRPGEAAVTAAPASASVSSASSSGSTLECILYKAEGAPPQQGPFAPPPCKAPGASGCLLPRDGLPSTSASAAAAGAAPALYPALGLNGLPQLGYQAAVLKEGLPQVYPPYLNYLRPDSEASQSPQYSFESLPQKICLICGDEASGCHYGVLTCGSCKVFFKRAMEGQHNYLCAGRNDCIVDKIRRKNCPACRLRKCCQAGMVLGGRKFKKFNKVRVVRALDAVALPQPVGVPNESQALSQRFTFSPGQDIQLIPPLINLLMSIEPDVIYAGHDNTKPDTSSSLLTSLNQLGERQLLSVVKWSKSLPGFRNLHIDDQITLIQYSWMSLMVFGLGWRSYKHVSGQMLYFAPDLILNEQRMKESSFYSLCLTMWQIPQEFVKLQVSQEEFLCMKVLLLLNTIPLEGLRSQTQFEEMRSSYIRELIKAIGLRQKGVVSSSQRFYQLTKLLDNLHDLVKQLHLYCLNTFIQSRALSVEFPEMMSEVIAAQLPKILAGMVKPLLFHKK
Sequence of Androgen receptor (Homo sapiens) (P10275 whole entry, looked up): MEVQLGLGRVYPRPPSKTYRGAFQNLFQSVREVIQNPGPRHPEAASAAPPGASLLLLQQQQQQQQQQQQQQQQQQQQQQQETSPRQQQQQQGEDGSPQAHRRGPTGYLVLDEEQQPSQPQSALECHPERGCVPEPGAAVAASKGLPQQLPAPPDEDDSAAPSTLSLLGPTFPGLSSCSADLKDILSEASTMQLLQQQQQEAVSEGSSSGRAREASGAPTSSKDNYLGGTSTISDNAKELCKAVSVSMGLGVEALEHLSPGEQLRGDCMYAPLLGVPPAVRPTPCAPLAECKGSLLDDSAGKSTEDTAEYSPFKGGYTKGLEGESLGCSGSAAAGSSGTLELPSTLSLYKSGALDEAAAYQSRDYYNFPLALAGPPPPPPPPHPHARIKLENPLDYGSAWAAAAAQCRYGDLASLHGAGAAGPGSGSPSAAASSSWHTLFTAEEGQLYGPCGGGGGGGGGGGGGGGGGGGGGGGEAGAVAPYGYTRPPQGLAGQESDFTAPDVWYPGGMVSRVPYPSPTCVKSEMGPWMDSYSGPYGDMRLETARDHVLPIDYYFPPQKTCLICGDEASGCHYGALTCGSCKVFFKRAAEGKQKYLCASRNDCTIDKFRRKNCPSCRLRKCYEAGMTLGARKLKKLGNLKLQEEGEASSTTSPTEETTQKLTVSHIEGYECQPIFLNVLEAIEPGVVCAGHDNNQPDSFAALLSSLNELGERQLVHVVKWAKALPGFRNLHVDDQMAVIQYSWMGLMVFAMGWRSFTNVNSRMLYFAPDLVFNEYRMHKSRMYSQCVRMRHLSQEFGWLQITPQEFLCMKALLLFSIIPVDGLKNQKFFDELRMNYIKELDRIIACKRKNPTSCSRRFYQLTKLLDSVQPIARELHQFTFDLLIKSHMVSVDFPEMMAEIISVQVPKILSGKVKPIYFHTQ
Sequence of Estrogen receptor (Homo sapiens) (P03372 whole entry, looked up): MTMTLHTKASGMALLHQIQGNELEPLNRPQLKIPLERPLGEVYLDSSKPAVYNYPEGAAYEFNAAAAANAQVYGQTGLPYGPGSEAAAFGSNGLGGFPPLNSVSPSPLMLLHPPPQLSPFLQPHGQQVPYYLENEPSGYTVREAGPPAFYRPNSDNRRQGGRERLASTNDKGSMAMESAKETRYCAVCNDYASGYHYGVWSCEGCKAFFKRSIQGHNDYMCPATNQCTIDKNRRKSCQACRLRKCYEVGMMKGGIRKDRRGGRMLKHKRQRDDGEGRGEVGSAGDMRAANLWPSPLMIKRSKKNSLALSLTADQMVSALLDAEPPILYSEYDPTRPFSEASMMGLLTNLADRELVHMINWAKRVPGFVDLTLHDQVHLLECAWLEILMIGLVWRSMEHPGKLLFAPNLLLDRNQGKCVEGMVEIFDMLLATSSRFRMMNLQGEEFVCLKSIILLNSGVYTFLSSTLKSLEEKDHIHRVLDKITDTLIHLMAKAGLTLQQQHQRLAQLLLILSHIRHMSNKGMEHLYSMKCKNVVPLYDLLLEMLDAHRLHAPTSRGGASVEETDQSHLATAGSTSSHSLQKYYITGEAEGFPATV
Sequence of Thyrotropin receptor (Homo sapiens) (P16473 whole entry, looked up): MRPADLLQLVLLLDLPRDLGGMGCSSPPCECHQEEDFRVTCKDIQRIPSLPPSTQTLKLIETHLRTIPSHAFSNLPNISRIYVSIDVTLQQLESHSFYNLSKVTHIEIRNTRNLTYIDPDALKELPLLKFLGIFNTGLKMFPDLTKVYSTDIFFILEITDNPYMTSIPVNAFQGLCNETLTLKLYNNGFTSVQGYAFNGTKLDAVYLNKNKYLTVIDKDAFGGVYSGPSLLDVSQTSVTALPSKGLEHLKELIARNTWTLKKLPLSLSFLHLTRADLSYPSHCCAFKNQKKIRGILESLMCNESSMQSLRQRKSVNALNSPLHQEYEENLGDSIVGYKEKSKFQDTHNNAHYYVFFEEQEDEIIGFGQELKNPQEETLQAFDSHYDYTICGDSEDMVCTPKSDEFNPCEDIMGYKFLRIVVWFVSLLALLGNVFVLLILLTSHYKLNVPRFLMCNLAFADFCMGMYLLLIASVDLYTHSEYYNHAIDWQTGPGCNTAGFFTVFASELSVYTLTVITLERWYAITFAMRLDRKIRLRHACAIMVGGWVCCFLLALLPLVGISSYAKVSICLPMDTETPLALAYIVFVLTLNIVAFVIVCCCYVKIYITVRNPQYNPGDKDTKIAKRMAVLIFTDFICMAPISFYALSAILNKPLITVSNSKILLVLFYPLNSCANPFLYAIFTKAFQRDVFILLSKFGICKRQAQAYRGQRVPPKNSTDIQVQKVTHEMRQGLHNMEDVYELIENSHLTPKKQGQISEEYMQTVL

O=C1OC2(c3ccccc31)c1ccc(O)c(Br)c1Oc1c2ccc(O)c1Br
inactive: Potency [1] | Potency [2] | Potency [3] | Potency [6]
active: Potency [4] 48.6 µM | Potency [5] 30.6 µM

C=C1CC[C@H]2O[C@]2(C)CC[C@@H]2[C@@H]1CC2(C)C
inactive: Potency [1] | Potency [2] | Potency [3] | Potency [7] | Potency [8] | Potency [4] | outcome [9] | Potency [10] | Potency [6]

CCOC(=O)[C@H](O)[C@@H](O)C(=O)OCC
inactive: Potency [1] | Potency [2] | Potency [3] | Potency [7] | Potency [5] | outcome [9] | Potency [10] | Potency [6]

CCOC(=O)OC(=O)OCC
inactive: Potency [1] | Potency [2] | Potency [3] | Potency [7] | Potency [8] | Potency [4] | outcome [9] | Potency [10] | Potency [6]

CCCCNc1ccc(NCCCC)c2c1C(=O)c1ccccc1C2=O
inactive: activity change, negative = cytotoxicity [1] 6.16% [at 19 µM] | activation [2] -0.623% [at 19 µM] | activity change, negative = cytotoxicity [3] 15.6% [at 19 µM] | activation [7] -0.833% [at 19 µM] | cAMP activity change [8] -7.38% [at 18.9 µM, hits give high values] | activity change, negative = inhibition [4] -5.35% [at 19 µM] | activation [9] 0% [at 19 µM] | activity change, negative = inhibition [10] 12.4% [at 18.9 µM] | activity change, negative = cytotoxicity [6] -7.34% [at 18.9 µM]

CCOC=C(C(=O)OCC)C(=O)OCC
inactive: Potency [1] | Potency [2] | Potency [3] | Potency [7] | Potency [8] | Potency [4] | outcome [9] | Potency [10] | Potency [6]

C=CC(C)(C)O
inactive: Potency [1] | Potency [2] | Potency [3] | Potency [7] | Potency [5] | outcome [9] | Potency [10] | Potency [6]

O=C(CCCCCCCCc1cccnc1)N1CCC(C=C(c2ccccc2)c2ccccc2)CC1
inactive: Potency [2] | Potency [8] | Potency [4]
active: Potency [1] 21.7 µM | Potency [3] 24.3 µM | Potency [10] 21.7 µM | Potency [6] 30.6 µM

O=C(Cl)c1ccc(Cl)cc1Cl
inactive: Potency [1] | Potency [2] | Potency [3] | Potency [7] | Potency [5] | outcome [9] | Potency [10] | Potency [6]
